Nine compounds from PubChem BioAssay (NCI) can be followed below.

Common to all, as to experiment: NCI-60 one-dose screen, 48 h (100 = growth as untreated, 0 = no growth, -100 = all killed)
Common to all, as to details: 10 µM unless noted

Experiment [1] concerns RPMI-8226 leukemia.
The subject of experiment [2] is OVCAR-8 ovarian.
For experiment [3], the system named is OVCAR-5 ovarian.
Experiment [4] concerns OVCAR-4 ovarian.
Experiment [5] relates to SK-OV-3 ovarian.
The test system of experiment [6] is IGROV1 ovarian.
The subject of experiment [7] is OVCAR-3 ovarian.
In experiment [8] the test system is HS 578T breast.
For experiment [9], the system named is NCI/ADR-RES ovarian.
The test system of experiment [10] is T-47D breast.
Experiment [11] deals with BT-549 breast.
Experiment [12] relates to MDA-MB-435 melanoma.
Experiment [13] has as its system SW-620 colon.
The subject of experiment [14] is MCF7 breast.
For experiment [15], the system named is HCT-116 colon.
In experiment [16] the test system is HCC-2998 colon.
In experiment [17] the test system is KM12 colon.

About 83,000 compounds went through this panel and 20% of them were active in at least one assay; those are over-represented in the sample as a whole.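 For each line, cells grew in 96-well plates with the test compound present at a single concentration for 48 hours.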 A number with no mark means an inactive call. Activity calls are given as the source filed them. Rule for the calls: active = growth percent below 10; inactive = the rest.

As to `CCCCN(CCCC)c1ccc(C(=O)O)cc1`, the growth in experiment [1] was 102%; in experiment [2], 105%; in experiment [3], 108%; in [4] it was 101%; in [5], 98.5%; in experiment [6] it was 99.3%. The growth is 106% in [7]; 109% in [8]; 106% in [9]; 94.7% in experiment [10]; 97% in [11]; 102% in experiment [12]. The growth is 107% in experiment [13]; 98.6% in [14]; 97.3% in [15]; 100% in experiment [16]; 103% in [17].

Regarding `COc1ccc(-c2cc(C#N)c(NNC(C)=O)[nH]2)cc1`, the growth in experiment [1] was 123%; in [2], 110%; in experiment [3], 94.7%; in experiment [4], 68.8%; in experiment [5], 179%; in experiment [6], 101%. In addition, the growth is 104% in [7]; 107% in experiment [8]; 109% in experiment [9]; 165% in [10]; 119% in experiment [11]; 107% in [12]. The growth in experiment [13] was 115%; in experiment [14] it was 110%; in experiment [15] it was 92%; in experiment [17], 107%.

Turning to `Cc1ncc(C(=O)Nc2ccc(CN3CCN(C)CC3)c(C(F)(F)F)c2)cc1C#Cc1c(N)ncc2ccc(F)cc12`, the growth was -43.6% (active) in [1]; -74.8% (active) in experiment [2]; -45.3% (active) in [3]; -58.6% (active) in experiment [4]; 41.4% in experiment [5]; -76% (active) in experiment [6]. Also, the growth was -23.4% (active) in [7]; -1.46% (active) in experiment [8]; -29.7% (active) in [9]; 23.6% in experiment [11]; -66.5% (active) in experiment [12]; -72.1% (active) in experiment [13]. Besides, the growth is -72.6% (active) in experiment [14], -72% (active) in experiment [15], 39.1% in [16] and -80.7% (active) in [17].

On to `CCCCCCCCCCCCCCCCNC(=S)N/N=C/c1ccc(O)cc1O`, for which the growth in [1] is 59.7%; in [2], 56.2%; in [3], 95.3%; in experiment [4], 66.9%; in experiment [5], 87.7%; in [6], 55.2%. The growth in experiment [7] is 73.1%; in experiment [8], 97.6%; in experiment [9], 69.9%; in experiment [10] it was 89.6%; in experiment [11], 83.5%; in experiment [12], 75.2%. For the same compound, the growth in [13] was 66.7%; in [15] it was 51.8%; in experiment [16], 86.9%; in experiment [17], 71.8%.

Turning to `CC(=O)Oc1cc2ccccc2cc1C(C)C`, the growth in experiment [1] is 109%; in [2] it was 104%; in experiment [3], 98.9%; in experiment [4], 108%; in [5] it was 104%; in experiment [6], 123%. For the same compound, the growth in [7] is 115%; in experiment [8] it was 99.8%; in experiment [9] it was 116%; in experiment [10] it was 101%; in experiment [11], 112%; in [12], 102%. Further, the growth in experiment [13] is 99.7%; in [14], 98%; in experiment [15] it was 97.1%; in [16], 99.2%; in [17], 118%.

`O=C(NC(=S)NNC(=S)NNc1ccccc1)c1ccccc1`: the growth is 19.8% in experiment [1]; 20.9% in experiment [2]; 59.7% in [3]; 84.8% in experiment [4]; 89.9% in experiment [5]; 33.4% in [6]. In addition, the growth in experiment [7] was 71.6%; in experiment [8] it was 15.2%; in experiment [9], 75.4%; in experiment [10], 18.4%; in experiment [11], 49.5%; in experiment [12], 4.94% (active). The growth in experiment [13] is 24.4%; in experiment [14], 8.12% (active); in [15], 24.3%; in experiment [16], 50.7%; in [17] it was 59%.

With `O=Nc1c(-c2c(O)[nH]c3cc(Br)ccc23)[nH]c2ccccc12`, the growth in experiment [1] is -5.99% (active); in experiment [2], -17.4% (active); in experiment [3], -72.9% (active); in experiment [4], 7.53% (active); in experiment [5], -77.8% (active); in experiment [6] it was -44.5% (active). Besides, the growth in experiment [7] was -64.9% (active); in experiment [8], -49.7% (active); in experiment [9], -76.7% (active); in experiment [10] it was -31.1% (active); in experiment [11], 40%; in experiment [12] it was 31.4%. The growth was -92.5% (active) in [13], -40% (active) in [14], -67.3% (active) in experiment [15] and -89.9% (active) in experiment [17].

For the compound `CNc1nc2ncn(C)c2c(=O)[nH]1`, the growth in [1] was 97.4%; in [2] it was 104%; in experiment [3] it was 86.7%; in experiment [4], 93.8%; in experiment [5], 104%; in [6] it was 94.2%. The growth in experiment [7] is 113%; in [8] it was 105%; in experiment [9], 92.6%; in [10], 91.4%; in experiment [11], 88.7%; in experiment [12], 94.6%. For the same compound, the growth was 95.7% in experiment [13], 96% in experiment [14], 100% in [15] and 86.8% in experiment [17].

In the case of `COc1cc2c(cc1OC)C(Cc1cc(OC)c(OC)cc1[N+](=O)[O-])=NCC2`, the growth was 78.1% in experiment [1]; 98% in experiment [2]; 73.6% in [3]; 91.6% in experiment [4]; 89.8% in [5]; 98.1% in experiment [6]. In addition, the growth in experiment [7] is 95.4%; in experiment [8], 87.8%; in experiment [9], 81.8%; in experiment [10], 78.5%; in experiment [11] it was 56.6%; in experiment [12] it was 90.9%. The growth was 82% in [13]; 94% in [14]; 62.2% in experiment [15]; 89.5% in experiment [16]; 88% in experiment [17].
